Test results as given in PubChem BioAssay (NCATS).
Where “and” joins values, the source holds several entries; their conditions need not be identical. Equal values may be shown once. Records with an inconclusive call do not appear. Calls of active or inactive are those of the source. Unless noted, calls come from the whole dose curve; as a rule, active = well fitted curve in the direction sought with a large enough effect; inconclusive = small, poorly fitted or top-dose-only effect, or another doubt; inactive = no such curve, though single readings can be large; an effect the other way counts as inactive or inconclusive.

Legend:
[1] = qHTS Assay for Identifying Gametocytocidal Compounds (AID 743244);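 note: % is set by controls: 0 for no effect and ±100 for the full control effect; actives lower the fluorescent signal which means gametocytes are killed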; conditions: P. falciparum 3D7 stage III-V gametocytes, alamarBlue, 72 h; max response: stronger effect = lower value
Summary of the method: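 P. falciparum 3D7 stage III–V gametocytes (20,000 cells/well) were exposed to compounds for 72 h at 37 °C, 5% CO2. AlamarBlue was then added for 24 h; decreased resorufin fluorescence (Ex 525/Em 598 nm) indicated loss of viability.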

[2] = qHTS profiling for inhibitors of Plasmodium falciparum (3D7) proliferation (AID 743322; call rule not given here;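 note: infected erythrocytes exposed to compound for 72 h before lysis; 100% = DMSO vehicle wells and 0% = 0.29 µM artemisinin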); conditions: P. falciparum 3D7 proliferation, at 28.7 µM (top of the series)
Summary of the method: (§1)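 Parasite DNA was quantified by SYBR Green I fluorescence (ex 485, em 535 nm) after overnight lysis in saponin/Triton buffer at room temperature. Cultures at 0.3% parasitemia and 2.5% hematocrit were first exposed to compound for 72 h at 37 C; signals were normalised to artemisinin (0.29 uM) and vehicle wells.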

[3] = qHTS profiling for inhibitors of Plasmodium falciparum (DD2) proliferation (AID 743323; call rule not given here); conditions: at 28.7 µM (top of the series), lower = more inhibition
Summary of the method: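 P. falciparum Dd2-infected erythrocytes (0.3% parasitemia, 2.5% hematocrit) exposed 72 h at 37 C, 5% CO2. Lysis with SYBR Green, overnight at room temperature, fluorescence 485/535 nm; normalized to 0.29 uM artemisinin and DMSO.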

[4] = qHTS profiling for inhibitors of Plasmodium falciparum (HB3) proliferation (AID 743324); conditions: Plasmodium falciparum HB3 blood-stage proliferation; at 28.7 µM (top of the series);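 note: 100% = DMSO vehicle wells and 0% = artemisinin-treated control wells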
Summary of the method: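 SYBR Green fluorescence (485 ex/535 em) of lysed cultures, incubated overnight at room temperature in the dark, quantifies parasite DNA. Infected erythrocytes at 0.3% parasitemia and 2.5% hematocrit were exposed 72 h; values normalized to DMSO and 0.29 uM artemisinin controls.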

[5] = qHTS profiling of the MIPE4 collection as inhibitors of Plasmodium falciparum (3D7) proliferation (AID 743344; call rule not given here;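 note: scaled between DMSO vehicle wells and 0.29 µM artemisinin as full inhibition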); conditions: P. falciparum 3D7 in erythrocytes, SYBR Green DNA fluorescence, 72 h; at 28.5 µM (top of the series) unless noted
Summary of the method: as §1

[6] = qHTS profiling of the MIPE4 collection as inhibitors of Plasmodium falciparum (DD2) proliferation (Rep 2) (AID 743346; call rule not given here); conditions: P. falciparum Dd2 in erythrocytes, SYBR Green DNA, 72 h; at 28.5 µM (top of the series) unless noted
Summary of the method: as §1

[7] = qHTS profiling of the MIPE4 collection as inhibitors of Plasmodium falciparum (HB3) proliferation (AID 743347; call rule not given here;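 note: plate controls were DMSO vehicle wells for no effect and artemisinin wells for full effect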); conditions: P. falciparum HB3 in erythrocytes, SYBR Green DNA, 72 h; at 28.5 µM (top of the series) unless noted
Summary of the method: as §1

[8] = High-throughput drug toxicity screening in the BPDCN cell line Gen2.2 (AID 1224824; call rule not given here;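 note: cells exposed to compounds for 48 h before reading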); conditions: Gen2.2 BPDCN cells; at 45.8 µM (top of the series) unless noted
Summary of the method: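 CellTiter-Glo luminescence after 48 h compound exposure of Gen2.2 cells; percent activity set with DMSO as 100% and bortezomib (9.2 uM final) as 0%. Cells seeded at 500 per well, RPMI + 10% FBS, 37 °C.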

[9] = High-throughput drug toxicity screening in the BPDCN cell line Cal-1 (AID 1224825; call rule not given here); conditions: Cal-1 BPDCN cell viability, qHTS; at 45.8 µM (top of the series) unless noted
Summary of the method: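 CellTiter-Glo luminescence after 48 h compound exposure; percent activity scaled with DMSO as 100% and bortezomib (9.2 uM final) as 0%. Cal-1 cells seeded at 500/well in RPMI, 10% FBS, no phenol red.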

[10] = qHTS assay for measurement of the activity of small molecule inhibitors on Zika virus induced Caspase-3 activity in human iPSC derived neural progenitor cells (hNPCs) (AID 1224857); note: % of control where 0% means no effect; nearly all actives have a fitted effect of over 65% in size
Summary of the method: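 hNPCs seeded 350 cells/well, cultured 16–20 h; compounds added 1 h before ZIKV (2 FFU/cell), 37 C 6 h. Caspase-Glo 3/7 luminescence after 30 min RT; % inhibition from induction scaled to uninfected (0%) and infected (100%) wells.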

[11] = qHTS Screen of the MIPE 4.0 Collection Against Ewings Sarcoma (RDES) (AID 1259252); note: nearly all actives have a fitted effect of over 35% in size; note: potency is the fitted concentration of half-maximal effect
Summary of the method: (§2)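 Log-phase cells in RPMI with 5% FBS attached for 4 h, then received compounds as a titration for 48 h at 37C, 5% CO2. Viability was read by CellTiter-Glo luminescence and normalized to DMSO and no-cell wells.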

[12] = qHTS Screen of the MIPE 4.0 Collection Against Ewings Sarcoma (TC71) (AID 1259253); note: nearly all actives have a fitted effect of over 40% in size; note: potency is the fitted concentration of half-maximal effect
Summary of the method: as §2

[13] = qHTS Screen of the MIPE 4.0 Collection Against Ewings Sarcoma (EW8) (AID 1259255);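 note: 100% = DMSO-treated cells and 0% = medium-only wells without cells; nearly all actives have a fitted effect of over 35% in size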
Summary of the method: as §2

[14] = qHTS Screen of the MIPE 4.0 Collection Against Ewings Sarcoma (TC32) (AID 1259256); note: nearly all actives have a fitted effect of over 45% in size; note: potency is the fitted concentration of half-maximal effect
Summary of the method: as §2

[15] = biological target: T1, Hexokinase-4 (Homo sapiens) + Glucokinase regulatory protein (Homo sapiens) (UniProt P35557+Q14397); assay: qHTS assay for inhibitors of recombinant human GCK-GKRP interaction: ADP-Glo assay (AID 743206);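 note: plate controls were DMSO plus enzyme for no effect and no enzyme for full effect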
T1 sequence (P35557 whole entry, looked up): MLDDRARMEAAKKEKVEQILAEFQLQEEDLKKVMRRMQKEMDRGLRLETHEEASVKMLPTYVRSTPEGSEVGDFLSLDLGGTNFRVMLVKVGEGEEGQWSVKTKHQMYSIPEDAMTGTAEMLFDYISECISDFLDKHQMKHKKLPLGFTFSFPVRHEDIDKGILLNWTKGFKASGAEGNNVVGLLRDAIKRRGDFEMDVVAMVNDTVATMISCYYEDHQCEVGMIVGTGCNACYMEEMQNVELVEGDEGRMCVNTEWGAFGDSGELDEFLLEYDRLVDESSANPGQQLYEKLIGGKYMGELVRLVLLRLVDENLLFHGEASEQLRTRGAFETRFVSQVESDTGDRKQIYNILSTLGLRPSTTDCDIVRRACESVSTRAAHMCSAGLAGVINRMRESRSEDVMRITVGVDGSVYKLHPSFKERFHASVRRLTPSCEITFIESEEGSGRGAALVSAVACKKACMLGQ
T1 sequence (Q14397 whole entry, looked up): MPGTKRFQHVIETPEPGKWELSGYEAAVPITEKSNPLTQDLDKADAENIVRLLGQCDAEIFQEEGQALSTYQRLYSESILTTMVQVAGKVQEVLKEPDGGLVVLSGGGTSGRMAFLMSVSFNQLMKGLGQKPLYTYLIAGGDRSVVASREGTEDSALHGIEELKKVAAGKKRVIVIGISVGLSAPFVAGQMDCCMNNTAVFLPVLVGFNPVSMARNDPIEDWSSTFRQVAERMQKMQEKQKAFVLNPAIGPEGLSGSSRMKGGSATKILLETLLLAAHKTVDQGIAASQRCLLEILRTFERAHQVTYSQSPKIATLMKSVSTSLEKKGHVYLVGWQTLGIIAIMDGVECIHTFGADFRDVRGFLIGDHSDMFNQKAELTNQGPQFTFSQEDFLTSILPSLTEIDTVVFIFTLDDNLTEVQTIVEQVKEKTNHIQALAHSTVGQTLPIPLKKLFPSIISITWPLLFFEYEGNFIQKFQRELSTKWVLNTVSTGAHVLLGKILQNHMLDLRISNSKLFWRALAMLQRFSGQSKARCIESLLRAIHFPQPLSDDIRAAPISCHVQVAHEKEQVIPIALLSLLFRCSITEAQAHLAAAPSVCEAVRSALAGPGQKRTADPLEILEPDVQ
Summary of the method: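 Pin-transferred compounds meet a 15 nM GST-GCK/15 nM FLAG-GKRP/2 uM S6P mix (dispense concentrations). ATP is then added to 0.4 mM final with 5 mM glucose, and the reaction runs 60 min at room temperature. ADP is quantified luminescently.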

[16] = biological target: T1, Hexokinase-4 (Homo sapiens) + Glucokinase regulatory protein (Homo sapiens); assay: qHTS assay for inhibitors of recombinant human GCK-GKRP interaction: HTRF assay (AID 743207);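 note: 0% = DMSO with GCK present and -100% = DMSO wells lacking GCK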
Summary of the method: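 HTRF read-out (ex 320 nm; 615/665 nm emission) after 60 min RT equilibration of 5 nM GST-GCK, 5 nM FLAG-GKRP, 2 uM S6P, compound and anti-FLAG/anti-GST detection antibodies; signal normalized between DMSO wells with and without GCK.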

[17] = qHTS profiling of the MIPE4 collection as inhibitors of Plasmodium falciparum (DD2) proliferation (AID 743345; call rule not given here); conditions: P. falciparum Dd2 in erythrocytes, SYBR Green DNA, 72 h; at 28.5 µM (top of the series) unless noted
Summary of the method: as §1

Structure (SMILES)	max response [1]	remaining parasite growth % (stronger effect = lower value) [2]	activity, percent of control [3]	remaining proliferation (% of control), lower = more inhibition [4]	parasite growth, % of DMSO control [5]	parasite growth, % of control (lower = inhibition) [6]	growth, % of control [7]	cell viability, % of control (lower = more cytotoxic) [8]	viability (% of control) [9]	Potency [10]	Potency [11]	Potency [12]	Potency [13]	Potency [14]	Potency [15]	Potency [16]	parasite growth remaining, % of DMSO control (lower = more inhibition) [17]
CN(C)C(=N)N=C(N)N	1.21% (inactive) and -1.21% (inactive)	104%	125%	102%	97.5%	85.6%	110%	165%	99.5%	inactive	inactive	inactive	inactive	inactive			
Nc1nnc(-c2cccc(Cl)c2Cl)c(N)n1	5.45% (inactive) and 12.4% (inactive)				93.8%	104%	98.1%	86.5%	36.7%	inactive					inactive	inactive	98%
O=C(c1ccc(OCCN2CCCCC2)cc1)c1c(-c2ccc(O)cc2)sc2cc(O)ccc12					7.18%	20.8%	9.13%	67.1%	40.4%	inactive	2.35 µM (active)	7.43 µM (active)		8.33 µM (active)	inactive	inactive	
NC(=O)NO	-4.54% (inactive) and 19.4% (inactive)				93.9%	95.5%	96.8%	4.63%	2.6%	inactive	20.9 µM (active)	5.9 µM (active)		inactive	inactive	inactive	97.5%
C[C@H]1c2cccc(O)c2C(O)=C2C(=O)[C@]3(O)C(O)=C(C(N)=O)C(=O)[C@@H](N(C)C)[C@@H]3[C@@H](O)[C@@H]21	18.1% (inactive)	16.9%	12.8%	15.7%	6.81%	14.3%	12.4%	12.3%	19.9%	inactive				inactive	inactive	inactive	28.6%
